# Results as given in the supplement of paper PMC9694430.
# Assays:
# Test in all cases: thermal shift delta Tm vs DMSO control; higher = stronger stabilization (binding)
# Details in all cases: 12.5 µM; protein concentration 2 µM
# [1] = tested on: LOC_OS01G01410-cb001
# Method in brief: (§1)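 The melting temperature shift given here is a triplicate mean, measured against protein that received only DMSO. Melting temperatures came from Boltzmann fits of differential scanning fluorimetry data on E. coli-expressed, purified rice kinase domain constructs. Each 19.5 μl well contained 2 μM kinase, 100 mM potassium phosphate pH 7.5, 150 mM NaCl, 10% glycerol, 5 × SYPRO Orange and compound in DMSO. Plates were scanned from 25°C to 95°C at 0.05°C/s.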
# [2] = tested on: LOC_OS01G02750-cb003
# Method in brief: as §1
# [3] = tested on: LOC_OS01G10900-cb004
# Method in brief: as §1
# [4] = tested on: LOC_OS01G13800-cb001
# Method in brief: as §1
# [5] = tested on: LOC_OS01G14860-cb001
# Method in brief: as §1
# [6] = tested on: LOC_OS01G21960-cb002
# Method in brief: as §1
# [7] = tested on: LOC_OS01G39600-cb002
# Method in brief: as §1
# [8] = tested on: LOC_OS01G48390-cb002
# Method in brief: as §1
# [9] = tested on: LOC_OS01G51400-cb002
# Method in brief: as §1
# [10] = tested on: T1, LOC_OS01G52050-cb004
# T1 sequence (whole entry): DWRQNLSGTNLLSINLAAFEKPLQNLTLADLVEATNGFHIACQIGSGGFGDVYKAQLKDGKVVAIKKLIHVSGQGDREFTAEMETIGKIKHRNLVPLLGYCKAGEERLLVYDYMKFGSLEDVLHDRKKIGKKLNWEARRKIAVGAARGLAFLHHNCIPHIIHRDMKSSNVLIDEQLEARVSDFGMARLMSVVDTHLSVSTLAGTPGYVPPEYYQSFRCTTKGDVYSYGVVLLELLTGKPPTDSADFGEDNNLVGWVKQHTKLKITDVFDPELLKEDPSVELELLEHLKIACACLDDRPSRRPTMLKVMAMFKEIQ
# Method in brief: as §1
# [11] = tested on: LOC_OS01G57100-cb003
# Method in brief: as §1
# [12] = tested on: LOC_OS01G60330-cb001
# Method in brief: as §1
# [13] = tested on: LOC_OS01G60700-cb002
# Method in brief: as §1
# [14] = tested on: LOC_OS01G63280-cb003
# Method in brief: as §1
# [15] = tested on: LOC_OS01G67340-cb003
# Method in brief: as §1
# [16] = tested on: LOC_OS01G70970-cb002
# Method in brief: as §1
# [17] = tested on: LOC_OS02G07810-cb001
# Method in brief: as §1
# [18] = tested on: LOC_OS02G08530-cb003
# Method in brief: as §1
# [19] = tested on: LOC_OS02G14120-cb001
# Method in brief: as §1
# [20] = tested on: LOC_OS02G17970-cb001
# Method in brief: as §1
SMILES,thermal shift delta Tm [1] [°C],thermal shift delta Tm [2] [°C],thermal shift delta Tm [3] [°C],thermal shift delta Tm [4] [°C],thermal shift delta Tm [5] [°C],thermal shift delta Tm [6] [°C],thermal shift delta Tm [7] [°C],thermal shift delta Tm [8] [°C],thermal shift delta Tm [9] [°C],thermal shift delta Tm [10] [°C],thermal shift delta Tm [11] [°C],thermal shift delta Tm [12] [°C],thermal shift delta Tm [13] [°C],thermal shift delta Tm [14] [°C],thermal shift delta Tm [15] [°C],thermal shift delta Tm [16] [°C],thermal shift delta Tm [17] [°C],thermal shift delta Tm [18] [°C],thermal shift delta Tm [19] [°C],thermal shift delta Tm [20] [°C]
CNC(=O)c1cccc(-c2ccc3c(N4CCOC[C@@H]4C)nc(N4CCOC[C@@H]4C)nc3n2)c1 [Vistusertib (AZD2014)],0.53,0.19,0.09,0.05,-0.13,0.23,-0.58,0.24,0.26,-0.25,0.66,0.59,0.1,0.16,0.54,0.23,0.11,1.58,0,-0.08
COc1ccc(S(=O)(=O)N(C(C)=O)c2ccccc2/C=C/c2cc[n+]([O-])cc2)cc1,-0.1,0.48,0.77,0.64,0.58,0.67,-0.39,0.12,-0.08,0.02,1.85,0.75,0.63,0.55,-0.3,0.2,1.33,0.62,2.16,1.01
CC(C)(CO)n1cc(C(=O)c2cncc(NC(=O)Cc3ccc(Cl)cn3)c2)c2cnc(N)nc21,0.23,0.58,0.35,0.55,0.5,0.13,0.32,0.37,-0.05,2.82,0.95,0.35,0.16,0.14,0.19,0.28,-0.84,0.77,3.51,0.53
O=c1c(-c2ccc(O)cc2)coc2cc(O)cc(O)c12 [Genistein],0.67,0.54,0.86,-0.01,1.11,0.55,0.12,0.77,0.12,1.14,-0.59,0.72,1.28,0.16,-0.02,0.33,0.97,1.28,-1.28,1.58
Nc1cccc(-c2cc3c(Oc4cccc(O)c4)ncnc3[nH]2)c1,2.64,1.81,1.53,0.59,4.88,1.92,3.68,2.32,0.45,2.13,2.04,0.91,1.51,2.09,0.65,0.81,1.59,1.94,5.81,0.97
CCN(C)S(=O)(=O)Nc1ccc(F)c(C(=O)c2c[nH]c3ncc(-c4cnc(C5CC5)nc4)cc23)c1F,1.92,0.92,1.18,0.03,2.04,0.51,3.55,1.01,0.11,0.72,1.23,1.8,0.8,7.4,0.55,0.37,0.74,0.59,-0.46,0.71
O=C(NOCCO)c1ccc2cncn2c1Nc1ccc(I)cc1F,1.18,5.7,1.31,1.55,3.41,0.59,-0.21,1.12,0.54,0.41,1.19,-0.56,0.86,0.2,-0.68,-0.05,1.14,0.47,-1.25,1.62
Cn1cc(-c2cnn3c(N)c(Br)c([C@@H]4CCCNC4)nc23)cn1,0.38,0.39,0.35,0.21,0.82,1.25,0.31,0.35,0.23,0.71,-0.78,1.36,0.1,0.91,0.29,0.3,2.88,0.14,3.6,-0.03
Cc1cc(NC(=O)c2cccc(NC(=O)/C=C/CN(C)C)c2)ccc1Nc1nccc(-c2cccnc2)n1,1.77,1.69,4.22,0.46,1.25,1.6,6.45,1.99,0.73,0.75,1.86,0.94,1.77,0.92,0.69,1.62,1.46,1.8,0.95,1.45
COc1cc(CCc2cc(NC(=O)c3ccc(N4CC(C)NC(C)C4)cc3)n[nH]2)cc(OC)c1 (stereo not given),1.93,0.89,7.96,-0.99,0.38,0.1,0.43,6.33,0.35,0,0.84,0.69,0.93,0.35,0.25,0.66,0.89,1.49,2.12,-0.05
CN1CCN(c2ccc3nc(-c4c(N)c5c(F)cccc5[nH]c4=O)[nH]c3c2)CC1 [Dovitinib (TKI258) Lactate],5.96,2.78,4.81,1.06,2.06,3.87,4.79,3.22,1.02,6.95,1.26,14.2,1.84,1.58,7.49,8.33,0.88,4.27,6.8,2
Cc1cc(Nc2cc(N)ncn2)c(=O)n2c1C(=O)NC21CCCCC1,0.09,0.56,3.66,-0.03,1.91,0.49,-0.58,-0.04,0.24,-0.14,1.68,0.51,-0.25,-0.02,0.19,0.38,-1.2,0.72,2.1,-0.32
FC(F)(F)c1ccc(/C=C/c2nc(COc3ccc(CCCCn4ccnn4)cc3)co2)cc1 [Mubritinib (TAK 165)],0.34,-0.49,0.23,0.16,0.08,-0.04,-0.52,0.23,-0.08,0.24,0.83,0.99,0.41,0.22,-0.98,0.3,0.23,0.63,0.38,0.37
Cc1cc(Nc2ncnc3ccc(-c4ccc(CNCCS(C)(=O)=O)o4)cc23)ccc1Oc1ccn2ncnc2c1 [HER2-Inhibitor-1],1.34,2.06,3.1,0.55,2.31,1.18,3.89,0.83,0.03,1.36,2.52,0.97,1.31,1.08,0.71,0.3,0.98,2.32,2.21,1.79
CN(C)C/C=C/C(=O)Nc1ccc(C(=O)Nc2cccc(Nc3ncc(Cl)c(-c4c[nH]c5ccccc45)n3)c2)cc1,4.03,6.62,0.47,1.95,7.28,4.75,2.35,3.99,1.75,9.77,4.58,12.2,2.21,1.68,4.17,11.9,1.36,5.36,10.1,1.88
Cc1ncc(-c2ccnc(Nc3ccc(S(C)(=O)=O)cc3)n2)n1C(C)C,2.46,2.34,0.85,0.21,7.5,2.32,2.92,0.66,0.48,4.34,1.7,2.38,1.21,4.42,1.74,1.45,1.42,2.22,5.76,1.78
CCN1C(=O)CNc2ncc(-c3ccc(-c4nc[nH]n4)nc3C)nc21,0.49,-0.88,1.31,0.86,1.11,0.62,-1.87,0.34,-0.29,-1.26,1.53,0.57,0.53,-0.65,-0.28,0.01,0.72,0.04,-0.7,0.77
O=C1Nc2ccccc2/C1=C1/Nc2ccccc2C1=O [Indirubin],1.5,-0.12,3.43,-0.14,3.18,0.67,-4.22,0.94,0.43,0.55,0.93,1.8,2.12,0.55,0.71,0.76,1.4,1.85,-0.51,0.97
Cc1nc(NC(=O)N2CCC[C@H]2C(N)=O)sc1-c1ccnc(C(C)(C)C(F)(F)F)c1 [Alpelisib (BYL719)],0.28,1.42,3.68,-0.51,-0.19,0.02,-0.17,0.54,0.42,0.12,0.37,0.43,1.65,0.27,0.12,0.36,0.62,-0.09,2.13,1.03
O=c1cc(N2CCOCC2)oc2c(-c3ccc4c(c3)OCCO4)csc12,0.37,2.36,3.38,-0.36,2.26,0.76,0.21,1.47,0.47,4.58,0.23,0.29,-0.31,0.2,0.35,0.12,-0.78,0.62,1.45,-0.32
Cc1[nH]c(/C=C2\C(=O)Nc3ccc(S(=O)(=O)N(C)c4cccc(Cl)c4)cc32)c(C)c1C(=O)N1CCN(C)CC1,1.44,2.62,0.43,0.07,0.57,0.44,-0.1,0.18,0.14,1.01,1.03,5.91,0.86,-0.04,-0.53,0.47,-0.12,3.7,8.19,-0.27
O=C(Nc1cccnc1)c1cc(-c2ccnc(F)c2)ccc1OCc1ccccc1,2.5,0.28,-0.53,0.66,-0.01,0.38,-0.21,0.88,0.01,-0.04,0.33,0.69,0.86,-0.26,0.85,0.12,0.46,2.26,0.34,0.6
Cc1ncc(CCCN(C)C)cc1Nc1ncc2c(n1)-c1ccc(C(F)(F)F)cc1NC(=S)C2,0.62,1.24,-0.4,0.18,0.59,0.78,-0.18,1.07,0.38,1.48,1.69,0.92,1.39,0.8,0.49,0.65,0.56,1.89,0.46,1.61
O=c1cc(N2CCOCC2)oc2c(-c3cccc4c3sc3ccccc34)cccc12,-0.61,-1.71,3.77,-1.29,0.08,-0.64,-1.62,-0.49,-1.28,-0.72,0.74,0.23,-0.43,-0.77,-0.51,-0.71,-0.42,0.52,0.46,0.12
CCCCCCCCCCCCc1ccc(S(=O)(=O)Nc2nncs2)cc1,0.38,0.24,0.46,0.29,0.62,1.26,0.44,0.62,-0.04,1.1,2.08,0.81,0.86,0.54,-1.07,0.27,1.33,0.91,-0.22,0.86
"CN1CCN(c2ccc3nc(-c4c(N)c5c(F)cccc5[nH]c4=O)[nH]c3c2)CC1 [Dovitinib (TKI-258, CHIR-258)]",6.03,2.05,2.59,-0.2,0.79,2.56,2.01,1.63,0.56,3.72,-0.17,10.3,1.43,0.59,2.72,3.99,0.53,2.72,4.01,-0.27
